Source: ChEMBL document CHEMBL3988442, “University of Dundee, Small-Polar-MMV Screening Library” (2021)
In all, about 48,000 compounds went through this assay and about 13,000 (27%) showed an effect of 50% or more. The list shows a part of the results.

What follows are compounds tested on Wolbachia pipientis (assay: Anti-Wolbachia Cell-Based Screen). Settings: 5 µM.
Type: functional
Set-up: scale not given: in the data most compounds retested in dose-response had high values

Compared with `Cc1csc(N2CCCN(Cc3ccn(C)c(=O)c3)CC2)n1`, `CCN1CCN(c2nc(O)cc(Cc3ccccc3F)n2)CC1` is higher in “Percent Effect” value: 2.494% for the first, 169.1% for the second.

First: CNS(=O)(=O)CCn1cc(-c2ccc(NC(C)=O)cc2)nn1
Second: CNS(=O)(=O)Cc1ccccc1CNc1ccc(C#N)cn1
The “Percent Effect” value of the first is lower: -17.97% for the first, 4.345% for the second.

Compared with `CN(C)S(=O)(=O)N1CCC(Oc2ccccn2)CC1`, `CN(C)S(=O)(=O)N1CCC(Oc2cccnn2)CC1` is higher in “Percent Effect” value: -12.57% for the first, 154.7% for the second.

Compared with `Cc1ccc(S(=O)(=O)N2CCC(Oc3cccnn3)CC2)c(C)c1`, `COc1ccc(C)cc1CCNS(=O)(=O)c1ccc2c(c1)CCC(=O)N2` is lower in “Percent Effect” value: -2.974% for the first, -14.2% for the second.

Going from `Cc1cc(CN2CC[C@H]3C[C@H](C(=O)Nc4cccnc4C)O[C@@H]3C2)no1.O=C(O)C(F)(F)F.O=C(O)C(F)(F)F` to `Cc1cc(C(F)(F)F)nn1C(C)C(=O)Nc1ccncc1` (stereo not given), the “Percent Effect” value rises from 0% to 11.57%.

Going from `COCC(=O)N1Cc2cnc(Cc3ccc(OC)cc3)nc2C1` to `COCC(=O)N1CC(=O)c2sc(Nc3ccc(F)cc3F)nc2C1`, the “Percent Effect” value rises from -9.911% to 92.12%.

Compared with `COc1ccccc1NC(=O)CC(C)NCCc1sc(C)nc1C` (stereo not given), `COc1ccccc1NC(=O)CC(C)NCc1scnc1C` (stereo not given) is lower in “Percent Effect” value: -7.62% for the first, -14.83% for the second.

First: COc1ccccc1Nc1nc2c(s1)C(=O)CN(C(=O)CC(C)C)C2
Second: CC(C)CC(=O)N1CC(=O)c2sc(Nc3ccc(F)cc3F)nc2C1
The “Percent Effect” value of the first is higher: 106.8% for the first, 102.3% for the second.

First: CC(C)(C)NC(=O)CN1CCN(C(=O)Nc2ccc(F)cc2F)CC1
Second: Cc1c(C(C)NC(=O)Nc2ccc(F)cc2F)cnn1C (stereo not given)
The “Percent Effect” value of the first is higher: 10.15% for the first, -7.694% for the second.

First: Cc1cnccc1-n1nc(C(C)C)nc1CS(C)(=O)=O
Second: CCCN(Cc1nccn1C)C(=O)c1cc(C(C)C)on1
The “Percent Effect” value of the first is higher: -11.94% for the first, -14.15% for the second.

Compared with `Cn1cc(C(NCCc2ccccn2)c2cccc(F)c2)cn1` (stereo not given), `CCN1CCN(c2ccc(F)cc2C(C)NCc2ccccn2)CC1` (stereo not given) is higher in “Percent Effect” value: -5.902% for the first, 9.781% for the second.

First: CN(C(=O)CCc1ccsc1)S(C)(=O)=O
Second: CSc1ccc(CN(C(=O)c2cc[nH]n2)C2CC2)cc1
The “Percent Effect” value of the first is higher: -3.197% for the first, -13.27% for the second.

Compared with `CC(C)CNC(=O)N1C[C@H]2CC[C@@]3(N=C(c4ccccc4)NC3=O)[C@H]2C1`, `Cc1noc([C@@H]2C[C@H](NC(=O)Nc3ccccc3)CN2C)n1` is higher in “Percent Effect” value: -1.799% for the first, 1.901% for the second.

Going from `CN(C)CCCNCC1CCOC(C)(C)C1` (stereo not given) to `CN(C)CCNCC1CCOC(C)(C)C1` (stereo not given), the “Percent Effect” value rises from 84.35% to 114.8%.

Going from `CC1(C)CC(CN2CCC3(CCC(=O)N(CCO)C3)CC2)CCO1` (stereo not given) to `Cl.O=C(NCC1CCC2(CCNCC2)CO1)c1ccno1` (stereo not given), the “Percent Effect” value rises from -24.07% to -17.95%.

Going from `CC(C)NC(=O)C(C(C)C)n1cnc2cc(F)c(F)cc21` (stereo not given) to `Cc1cc(C(F)F)nn1C(C)C(=O)NCc1nccn1C` (stereo not given), the “Percent Effect” value rises from -2.583% to 129.1%.

First: Cn1cnc2c1C(C(=O)N1CCOCC1)N(C(=O)c1ccccc1)CC2 (stereo not given)
Second: Cc1ncc2c(n1)CCN(Cc1nc(Cc3ccccc3)no1)C2
The “Percent Effect” value of the first is lower: 1.78% for the first, 2.52% for the second.

First: CCC1CCCCN1C(=O)Cn1cnc(C#N)n1 (stereo not given)
Second: CCC1CCCCN1C(=O)Cn1nc(-c2ccc(C)s2)cc(N)c1=O (stereo not given)
The “Percent Effect” value of the first is lower: -4.598% for the first, 132.6% for the second.

Compared with `CNC(=O)C1CCCCN1C(=O)Cc1csc(-c2ccc(C)o2)n1` (stereo not given), `CCC1CCCCN1C(=O)Cn1nc(-c2ccc(C)o2)cc(N)c1=O` (stereo not given) is higher in “Percent Effect” value: 7.331% for the first, 125.9% for the second.

First: Cc1cc(-c2cc(N)c(=O)n(CC(=O)N3CCCC(C)C3)n2)c(C)o1 (stereo not given)
Second: CCC1CCCCN1C(=O)Cn1nc(-c2cc(C)oc2C)cc(N)c1=O (stereo not given)
The “Percent Effect” value of the first is lower: 135.5% for the first, 172.7% for the second.

First: CCOC(=O)CC1CCCCN1C(=O)c1cc(C)oc1C (stereo not given)
Second: CCOC(=O)CC1CCCCN1C(=O)c1cc(=O)[nH]c(=O)[nH]1 (stereo not given)
The “Percent Effect” value of the first is lower: 1.644% for the first, 3.722% for the second.

Compared with `Cc1cc(C)n(C2CCCN(C(=O)Cn3ccc(=O)n(C)c3=O)C2)n1` (stereo not given), `CC1CCCN(C(=O)Cn2cc(I)cn2)C1` (stereo not given) is lower in “Percent Effect” value: 5.694% for the first, 2.299% for the second.

Compared with `Cc1ccc(-c2cc(N)c(=O)n(CC(=O)NCC3CCCCC3)n2)s1`, `COCCN1CCC(CNC(=O)CCc2cc(F)ccc2F)C1` (stereo not given) is higher in “Percent Effect” value: -12.04% for the first, -0.9804% for the second.

Compared with `COC(=O)N1CCC(Nc2cccc(F)c2C(C)=O)C1` (stereo not given), `COCCN1CCC(NCc2c(F)cccc2F)C1` (stereo not given) is higher in “Percent Effect” value: 18.09% for the first, 93.26% for the second.

Going from `Cc1cc(CNc2ccc3nc(C4CC4)sc3c2)no1` to `COc1ccc2c(C)nc(N3C[C@@H](C)O[C@@H](C)C3)nc2c1`, the “Percent Effect” value rises from -18.62% to -4.468%.

First: COCCN1CCC(NCc2cccc(C)c2)C1 (stereo not given)
Second: COCCN1CCC(NCc2cccc(F)c2)C1 (stereo not given)
The “Percent Effect” value of the first is higher: 89.68% for the first, 4.631% for the second.

Compared with `COCCN1CCC(NCc2cccnc2)C1` (stereo not given), `COCCN1CCC(NCc2ccc(Cl)cc2)C1` (stereo not given) is higher in “Percent Effect” value: -0.4239% for the first, 79.9% for the second.

First: COCCN1CCC(NCc2c(C)nn(C)c2N(C)C)CC1
Second: COCCN1CCC(NC(=O)C(C)C)CC1
The “Percent Effect” value of the first is lower: -18.36% for the first, -12.29% for the second.

Going from `COCCN1CCC(NCc2cc(F)ccc2F)C1` (stereo not given) to `COCCN1CCC(NCc2ccc(F)cc2F)C1` (stereo not given), the “Percent Effect” value falls from 105% to 87.91%.

First: COCCN1CCC(NCc2ccc(C#N)cc2)C1 (stereo not given)
Second: CCCN1CCC(NCc2ccncc2)CC1
The “Percent Effect” value of the first is lower: -5.015% for the first, 12.05% for the second.

First: COCCN1CCC(NC(=O)NCC2(c3cccc(F)c3)CC2)C1 (stereo not given)
Second: COCCN1CCN(c2nc(O)cc(Cc3ccccc3F)n2)CC1
The “Percent Effect” value of the first is lower: 7.702% for the first, 126.9% for the second.

Compared with `CCCN(Cc1nccn1C)C(=O)C(CC)Nc1cccc(OC)c1` (stereo not given), `Cc1cccc(I)c1C(=O)NCc1ncc[nH]1` is higher in “Percent Effect” value: -30.45% for the first, -11.65% for the second.

First: CC(C)Nc1ncccc1C(=O)NCc1ncc[nH]1
Second: Cc1cc(C(F)F)nn1C(C)C(=O)NCc1ncc[nH]1 (stereo not given)
The “Percent Effect” value of the first is lower: 7.716% for the first, 132.9% for the second.

Compared with `CN(C)C(=O)C1CCCN1C(=O)c1ccc(Cn2ccnc2)o1` (stereo not given), `C[C@@H]1CN(Cc2ccccc2F)CC(C(N)=O)O1` (stereo not given in full) is higher in “Percent Effect” value: -6.024% for the first, 1.23% for the second.

Compared with `CCN1CCCC(O)(CNCc2ccccc2F)C1` (stereo not given), `CN1CCN(CCCNS(=O)(=O)Cc2ccccc2F)CC1` is lower in “Percent Effect” value: 5.055% for the first, -19.52% for the second.

Compared with `CN1CCN(c2nc(O)cc(Cc3ccccc3F)n2)CC1`, `C[C@@H]1CN(c2nc(O)cc(Cc3ccccc3F)n2)C[C@H](C)O1` is higher in “Percent Effect” value: 156.6% for the first, 156.7% for the second.

Going from `COCCN1CCN(Cc2coc(-c3ccccc3Cl)n2)CC1` to `CCOc1ccnc(N2CCN(CCOC)CC2)n1`, the “Percent Effect” value rises from -11.13% to -0.8063%.

With `CC(NCc1ccccn1)c1ccc(N2CCN(C)CC2)c(F)c1` (stereo not given) the “Percent Effect” value was -5.411%.
